Compounds without any hit were thinned out: in the full panel of roughly 79,000, 15% have a hit. Activity calls are given as the source filed them. Cut-off read from the data, not from the text of the source: active = growth inhibition above about 70%; inactive = the rest.
Legend:
[1] = NCI Yeast Anticancer Drug Screen. Data for the rad52 strain (AID 147);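 note: 0% = growth of vehicle-treated control cultures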; conditions: S. cerevisiae rad52 mutant growth inhibition, hits give high values
Procedure, shortened: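 Here a repair-compromised yeast strain receives each compound; its growth is then quantified and normalised to vehicle-only controls.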

[2] = NCI Yeast Anticancer Drug Screen. Data for the wt1 strain (AID 149);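 note: 0% = growth of vehicle-treated wt1 cultures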; conditions: S. cerevisiae wt1 strain (SPY 50644) growth inhibition, hits give high values
Procedure, shortened: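 Readout: yeast growth inhibition, normalised to vehicle controls, in the wt1 strain exposed to test compounds.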

[3] = NCI Yeast Anticancer Drug Screen. Data for the rad50EPP+ strain (AID 151);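 note: 0% = growth of vehicle-treated control cultures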; conditions: S. cerevisiae rad50 mutant strain, hits give high values
Procedure, shortened: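 Read-out is yeast growth inhibition relative to vehicle; cells used were the rad50EPP+ strain.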

[4] = NCI Yeast Anticancer Drug Screen. Data for the mgt1 strain (AID 153); conditions: S. cerevisiae mgt1 mutant growth inhibition, hits give high values
Procedure, shortened: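 Measured: inhibition of mgt1 yeast growth by compound, normalized to vehicle-treated cultures.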

[5] = NCI Yeast Anticancer Drug Screen. Data for the rad50 strain (AID 155);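 note: 0% = growth of vehicle-only cultures of the same strain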; conditions: S. cerevisiae rad50 strain growth inhibition, hits give high values
Procedure, shortened: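 Compounds were tested on a yeast strain with an engineered DNA damage repair alteration; the reported value is growth inhibition normalised to vehicle treatment.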

[6] = NCI Yeast Anticancer Drug Screen. Data for the mec2-1 strain (AID 157); conditions: S. cerevisiae mec2-1 strain, hits give high values
Procedure, shortened: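 Using mec2-1 yeast: add compound, measure growth, express inhibition versus vehicle-treated cultures.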

[7] = NCI Yeast Anticancer Drug Screen. Data for the sgs1 mgt1 strain (AID 161);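 note: 0% = growth of cultures given vehicle only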; conditions: S. cerevisiae sgs1 mgt1 strain, hits give high values
Procedure, shortened: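 Yeast cells carrying a defined DNA-repair defect were exposed to test compounds. Growth inhibition was measured relative to vehicle-treated controls.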

[8] = NCI Yeast Anticancer Drug Screen. Data for the cln2 rad14 strain (AID 165);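 note: 0% = growth equal to vehicle treated cultures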; conditions: S. cerevisiae cln2 rad14 strain, hits give high values
Procedure, shortened: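 Yeast strain cln2 rad14, bearing defects in cell cycle control and DNA repair, serves as the test system; values reflect growth inhibition compared with vehicle.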

[9] = NCI Yeast Anticancer Drug Screen. Data for the bub3 strain (AID 167); conditions: S. cerevisiae bub3 mutant strain, hits give high values
Procedure, shortened: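 Growth of a checkpoint-deficient yeast mutant is measured after compound exposure. Values represent inhibition relative to vehicle.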

[10] = NCI Yeast Anticancer Drug Screen. Data for the wt2 strain (AID 169);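 note: 0% = growth of vehicle-treated yeast cultures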; conditions: S. cerevisiae wt2 strain growth inhibition, hits give high values
Procedure, shortened: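 Treated yeast vs. vehicle-treated yeast: growth inhibition determined.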

[11] = NCI Yeast Anticancer Drug Screen. Data for the mlh1 strain (AID 171);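 note: 0% = growth of vehicle-treated control cultures of the same strain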; conditions: S. cerevisiae mlh1 strain growth inhibition, hits give high values
Procedure, shortened: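 A yeast strain with a defined genetic lesion serves as the test organism. Cultures receive compound or vehicle, and growth is measured.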

[12] = NCI Yeast Anticancer Drug Screen. Data for the sgs1 strain (AID 173);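 note: 0% = growth of vehicle-only control cultures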; conditions: S. cerevisiae sgs1 mutant, hits give high values
Procedure, shortened: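 A genetically defined yeast mutant is incubated with the test compound, and its growth is compared to that of the same strain given vehicle.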

[13] = NCI Yeast Anticancer Drug Screen. Data for the mlh1 rad18 strain (AID 175); conditions: S. cerevisiae mlh1 rad18 strain growth inhibition, hits give high values
Procedure, shortened: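 Steps: expose repair-defective yeast to compound; measure growth; express inhibition against vehicle-treated controls.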

[14] = NCI Yeast Anticancer Drug Screen. Data for the rad18 strain (AID 177); conditions: S. cerevisiae rad18 mutant growth inhibition, hits give high values
Procedure, shortened: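 Measured value is growth inhibition of a yeast strain bearing a DNA repair alteration, referenced to vehicle-treated cells.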

[15] = NCI Yeast Anticancer Drug Screen. Data for the CLN2oe strain (AID 163);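 note: 0% = growth of vehicle-only control cultures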; conditions: S. cerevisiae CLN2oe strain, hits give high values
Procedure, shortened: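 Whole-cell yeast growth assay. A strain engineered for altered cell-cycle control received compound, and inhibition relative to vehicle-treated cultures was recorded.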

[16] = at 5.0 µM (retest, dose inferred, filed as 0.5)
[17] = at 50.0 µM (retest, dose inferred, filed as 5.0)

Measured: growth inhibition

CCC/C(Cl)=N\OC(=O)Nc1ccc(Br)cc1
active: [1]; at 11.0 µM 94% | [1]; at 33.0 µM 98% | [1]; at 100.0 µM 98% | [2]; at 33.0 µM 97% | [2]; at 100.0 µM 98% | [3]; at 33.0 µM 77% | [3]; at 100.0 µM 81% | [4]; at 11.0 µM 82% | [4]; at 33.0 µM 98% | [4]; at 100.0 µM 99% | [5]; at 11.0 µM 86% | [5]; at 33.0 µM 97% | [5]; [17] 99% | [5]; at 50.0 µM 88.2% | [5]; at 100.0 µM 98% | [6]; at 11.0 µM 77% | [6]; at 33.0 µM 98% | [6]; [17] 99% | [6]; at 50.0 µM 92% | [6]; at 100.0 µM 99% | [7]; [17] 99% | [7]; at 50.0 µM 84% | [8]; [17] 99% | [8]; at 50.0 µM 89.8% | [9]; at 33.0 µM 94% | [9]; [17] 99% | [9]; at 50.0 µM 87.6% | [9]; at 100.0 µM 96% | [10]; at 11.0 µM 90% | [10]; at 33.0 µM 98% | [10]; at 100.0 µM 99% | [11]; at 11.0 µM 76% | [11]; at 33.0 µM 97% | [11]; at 100.0 µM 98% | [12]; at 11.0 µM 94% | [12]; at 33.0 µM 98% | [12]; at 100.0 µM 98% | [13]; [17] 99% | [13]; at 50.0 µM 83.8% | [14]; at 1.2 µM 71% | [14]; at 3.7 µM 77% | [14]; at 11.0 µM 93% | [14]; at 33.0 µM 97% | [14]; at 100.0 µM 98%
inactive: [1]; at 1.2 µM 58% | [1]; at 3.7 µM 69% | [2]; at 1.2 µM 13% | [2]; at 3.7 µM 14% | [2]; at 11.0 µM 58% | [3]; at 1.2 µM 26% | [3]; at 3.7 µM 31% | [3]; at 11.0 µM 56% | [4]; at 1.2 µM 9% | [4]; at 3.7 µM 16% | [5]; at 1.2 µM 32% | [5]; at 3.7 µM 40% | [5]; [16] 9% | [6]; at 1.2 µM 16% | [6]; at 3.7 µM 27% | [6]; [16] -16% | [7]; [16] 9% | [8]; [16] -22% | [9]; at 1.2 µM 1% | [9]; at 3.7 µM 17% | [9]; [16] -48% | [9]; at 11.0 µM 63% | [10]; at 1.2 µM 25% | [10]; at 3.7 µM 33% | [11]; at 1.2 µM 14% | [11]; at 3.7 µM 19% | [12]; at 1.2 µM 65% | [12]; at 3.7 µM 62% | [13]; [16] 61%

OC1CSCCCSCCSCCCSC1
active: [9]; [17] 82%
inactive: [1]; at 1.2 µM -53% | [1]; at 3.7 µM -55% | [1]; at 11.0 µM -49% | [1]; at 33.0 µM -61% | [1]; at 100.0 µM -48% | [2]; at 1.2 µM -12% | [2]; at 3.7 µM -16% | [2]; at 11.0 µM -22% | [2]; at 33.0 µM -25% | [2]; at 100.0 µM -25% | [3]; at 1.2 µM -30% | [3]; at 3.7 µM -52% | [3]; at 11.0 µM -49% | [3]; at 33.0 µM -29% | [3]; at 100.0 µM -35% | [4]; at 1.2 µM -5% | [4]; at 3.7 µM -6% | [4]; at 11.0 µM -10% | [4]; at 33.0 µM -9% | [4]; at 100.0 µM -29% | [5]; at 1.2 µM -28% | [5]; at 3.7 µM -27% | [5]; [16] -11% | [5]; at 11.0 µM -3% | [5]; at 33.0 µM -2% | [5]; [17] -14% | [5]; at 50.0 µM 12.3% | [5]; at 100.0 µM -25% | [6]; at 1.2 µM -22% | [6]; at 3.7 µM -27% | [6]; [16] -48% | [6]; at 11.0 µM -21% | [6]; at 33.0 µM 4% | [6]; [17] 5% | [6]; at 50.0 µM 20.5% | [6]; at 100.0 µM -29% | [7]; [16] -1% | [7]; [17] 4% | [7]; at 50.0 µM 28.7% | [15]; at 1.2 µM -5% | [15]; at 3.7 µM -12% | [15]; at 11.0 µM 3% | [15]; at 33.0 µM 17% | [15]; at 100.0 µM 1% | [8]; [16] 12% | [8]; [17] 25% | [8]; at 50.0 µM 10.7% | [9]; at 1.2 µM -8% | [9]; at 3.7 µM 0% | [9]; [16] 16% | [9]; at 11.0 µM 16% | [9]; at 33.0 µM 64% | [9]; at 50.0 µM 69.2% | [9]; at 100.0 µM 68% | [10]; at 1.2 µM -30% | [10]; at 3.7 µM -17% | [10]; at 11.0 µM -16% | [10]; at 33.0 µM -31% | [10]; at 100.0 µM -22% | [11]; at 1.2 µM -4% | [11]; at 3.7 µM 16% | [11]; at 11.0 µM 2% | [11]; at 33.0 µM 16% | [11]; at 100.0 µM -17% | [12]; at 1.2 µM -9% | [12]; at 3.7 µM -5% | [12]; at 11.0 µM -10% | [12]; at 33.0 µM -14% | [12]; at 100.0 µM -24% | [13]; [16] -22% | [13]; [17] 22% | [13]; at 50.0 µM 26.9% | [14]; at 1.2 µM -30% | [14]; at 3.7 µM -41% | [14]; at 11.0 µM -49% | [14]; at 33.0 µM -49% | [14]; at 100.0 µM -75%
